Reference: PubChem BioAssay

Test: suppressors of polyglutamine aggregation in yeast, 75Q-TubH (AID 1616)
Details: S. cerevisiae 75Q-TubH polyglutamine aggregation suppression; stronger effect = higher value

Point of comparison: CC(=O)C1=C(O)C2C3c4c[nH]c5cccc(c45)CC3C(C)(C)N2C1=O (stereo not given), aggregation suppression score 0.0191. Against it:
- C[C@@H]1CC[C@H]2[C@@H](C)C(=O)O[C@@H]3OC4(C)CC[C@@H]1[C@]32OO4 — higher, 0.15
- CCC(C)C(=O)O[C@H]1[C@H](O)C2C(CN3CC(C)CCC3[C@@]2(C)O)C2C[C@]34O[C@]5(O)C(OC(=O)C(C)(O)C(C)O)CC[C@@]3(C)C5C(OC(C)=O)[C@@H](OC(C)=O)C4[C@@]21O (stereo not given in full) — higher, 1.75
- CO[C@H]1[C@H](O)[C@H](O[C@H]2CC[C@]3(C)C4CC[C@]5(C)C(C6=CC(=O)OC6)CC[C@]5(O)C4CC[C@@H]3C2)O[C@@H](C)[C@@H]1O (stereo not given in full) — higher, 1.46
- C/C=C(\C)C(=O)O[C@H]1C[C@@H](OC(C)=O)[C@@]2(C(=O)OC)CO[C@@H]3C2[C@]12CO[C@](O)(C(=O)OC)[C@H]2[C@](C)(C12O[C@@]1(C)[C@H]1C[C@@H]2OC2OC=C[C@@]21O)[C@@H]3O (stereo not given in full) — higher, 1
- O=C1CC2OCC=C3CN4CC[C@]56c7ccccc7N1C5[C@H]2[C@H]3CC46 (stereo not given in full) — higher, 0.688
- COc1ccc2c(c1)[C@]13CCCC[C@H]1[C@H](C2)N(C)CC3 — higher, 1.29
- COc1ccc2c(c1OC)C(=O)O[C@H]2[C@H]1c2cc3c(cc2CCN1C)OCO3 — higher, 1.24
- C[C@H]1O[C@@H](O[C@H]2[C@@H](O)C[C@H](O[C@H]3[C@@H](O)C[C@H](O[C@H]4CC[C@]5(C)C6CC[C@]7(C)[C@@H](C8=CC(=O)OC8)CC[C@]7(O)C6CC[C@@H]5C4)O[C@@H]3C)O[C@@H]2C)C[C@H](O)[C@@H]1O (stereo not given in full) — higher, 0.858
- C=C1C2CC[C@H]3[C@]4(C)C[C@H](OC5OC(CO)C(OS(=O)(=O)O)C(OS(=O)(=O)O)C5OC(=O)CC(C)C)C[C@@H](C(=O)O)[C@H]4CC[C@]3(C2)[C@H]1O (stereo not given in full) — higher, 1.68
